# Experimental data from ChEMBL document CHEMBL3988442, “University of Dundee, Small-Polar-MMV Screening Library” (2021).
# About 13,000 (27%) of roughly 48,000 compounds showed an effect of 50% or more. The list shows a part of the results.
# Test system: Wolbachia pipientis
# Experiment: Anti-Wolbachia Cell-Based Screen
# Format: functional
# Design: scale not given: in the data most compounds retested in dose-response had high values
# Conditions: 5 µM
row,SMILES,Percent Effect
1,Cc1occc(=O)c1OCc1noc(C(=O)NCC(C)C)n1,118%
2,CCC1=N[C@@]2(CC[C@@H]3CN(S(=O)(=O)CC)C[C@@H]32)C(=O)N1CCOC,-7.119%
3,O=C(c1coc(COc2cccc3cnccc23)n1)N1CCSCC1,-33.47%
4,Cn1ccnc1CN1CCC2(CC1)CN(c1cncnc1)C(=O)CO2.O=C(O)C(F)(F)F,-21.12%
5,c1ccc(-c2nc(CCNCc3ccncc3)co2)cc1,91.06%
6,O=C(c1cccc(S(=O)(=O)NCCc2nccs2)c1)N1CCOCC1,-12.77%
7,COc1cc(CNc2nc(C(F)(F)F)no2)cc(OC)c1OC,5.574%
8,Cc1cc(C)n(CC(C)NCc2nncn2C2CCCCC2)n1 (stereo unspecified),-18.85%
9,O=C(O)C(F)(F)F.O=C(c1cocn1)N1C[C@@H]2CN(Cc3ccco3)CCO[C@@H]2C1,-2.402%
10,Cc1nnc2n1CCN(C(=O)c1cnc3c(cnn3C(C)C)c1)C2,-12.78%
11,Cc1ccnc(OC[C@]23COC[C@H]2CN(C(=O)Cc2ccsc2)C3)n1,106.6%
12,CC(C)C1CN(C(=O)c2cc(F)cc3[nH]cnc23)CCS1 (stereo unspecified),102.4%
13,O=C(NCc1ccc(Br)c(F)c1)Nc1cn[nH]c1,110.2%
14,O=C(O)C(F)(F)F.c1coc(CN2CCCn3c(nnc3Cn3cccc3)C2)c1,110.6%
15,CCc1nnc(CN(C)c2cc(C)nc3c(C)c(C)nn23)o1,7.383%
16,CC(C)CN1CCc2[nH]cnc2C12CCN(C(=O)c1cccnc1)CC2,1.531%
17,CC(C)=CCN1C[C@H]2CC[C@@H]1CN(C(=O)c1ccc3c(c1)OCO3)C2,36%
18,O=C(NCCNc1ncccn1)C1CCN(c2ncccn2)CC1,-3.346%
19,O=C1[C@H]2CC[C@H](CN(C3CSCCSC3)C2)N1Cc1cscn1,1.539%
20,CN(CC(=O)N1CCCC1)Cc1nc2c(cnn2C)c(=O)[nH]1,28.73%
21,O=c1[nH]c(=O)n(CC(O)c2ccccc2Cl)cc1Cl (stereo unspecified),-2.887%
22,Cn1nc(Cn2ccnc2)c2c1CN(C(=O)c1ccoc1)C2.O=C(O)C(F)(F)F,-63.76%
23,COCc1cc(CC2(NCc3ccccc3Cl)COC2)no1,-15.27%
24,O=C(NCCn1ccnc1)NCC(c1ccco1)N1CCCC1 (stereo unspecified),107.9%
25,CC(C)Nc1ncnc2c1CCNCC2,-5.966%
26,Cc1cc(C[S+]([O-])CC(=O)NCc2ccccc2)no1 (stereo unspecified),111.1%

row,SMILES,Percent Effect
1,CS(=O)(=O)NCC1CCCCN1Cc1cccc(C#N)c1 (stereo unspecified),20.87%
2,Cc1cc(C(=O)Nc2ccnc(OC3CCOC3)c2)c(C)o1 (stereo unspecified),-9.731%
3,Cc1nc(CNC(=O)C(C)(C)c2ccc(F)cc2)no1,7.656%
4,CN(Cc1noc2c1CCCC2)C(=O)C1CCOc2ccccc2C1 (stereo unspecified),-27.45%
5,Cn1ccc(C(=O)N2CCCC(c3cc4cccnc4c(O)n3)C2)n1 (stereo unspecified),126.9%
6,CCc1ccsc1C(=O)N1CCN(CC(N)=O)CC1,101.9%
7,Cc1cccc(C(C(=O)N(C)Cc2cc(C)no2)N(C)C)c1 (stereo unspecified),-11.12%
8,COCc1ncc(-c2nccn2CCS(C)(=O)=O)cn1,120.2%
9,CCc1nc(CN2CCCN(C(=O)C(C)n3cncn3)CC2)cs1 (stereo unspecified),-3.687%
10,O=C(C1CC1)N1C[C@@H](F)[C@@H](OCc2nc3ccccc3[nH]2)C1,-5.445%
11,COc1cc(CN2CCC(NC(=O)c3cccn3C)C2)cc(OC)c1 (stereo unspecified),-4.957%
12,CC(=O)N1CCC(C(=O)NCCN2CCC(C)CC2)CC1,-2.341%
13,O=C(O)C(F)(F)F.O=C(O)C(F)(F)F.c1coc(CN2CCCn3c(CN4CCOCC4)nnc3C2)c1,102%
14,Cc1cnn(C2CCCN(C(=O)CCc3c(C)noc3C)C2)c1 (stereo unspecified),114.5%
15,CCS(=O)(=O)N1CCC(c2nnc(C(F)(F)F)o2)CC1,-1.552%
16,CC(C)C1CN(C(=O)Nc2cnn(CC(F)F)c2)CCS1 (stereo unspecified),-11.36%
17,O=C1CC(c2ccc(F)c(F)c2)c2snc(C(=O)O)c2N1 (stereo unspecified),8.498%
18,Cc1ccc(CN2CCN(c3cc(NCCO)ncn3)CC2CCO)o1 (stereo unspecified),-3.553%
19,CCC[C@@H]1CN(Cc2ccc(C(F)(F)F)nc2)C[C@H]1C(=O)O,8.814%
20,N#Cc1ccc(OCCOc2ccccc2C(=O)N2CCOCC2)cc1,2.422%
21,CCN(CC)CCn1cc(NC(=O)c2ccccc2OC)cn1,7.312%
22,CC(C)c1nccn1C(C)C(=O)N1CCN(c2cnccn2)CC1 (stereo unspecified),8.025%
23,COCc1nc(C(=O)N2CCN(c3nccc(OC)n3)CC2)cs1,-10.67%
24,O=C1CC(Nc2ccc3nccnc3n2)CN1c1ccccc1 (stereo unspecified),-12.7%
25,CCc1nc(N2CCCC(CCOC)(C(=O)O)C2)ncc1C (stereo unspecified),2.702%
